# According to PubChem BioAssay AID1159580 (chemical genetic matrix, 2015):
# The whole screen tested about 5,500 compounds, of which about 2,000 (36%) were called active. Another 18% or so got no clear call; they are omitted. The list shows a part of the results. Values without a mark were called inactive. Cut-off read from the data, not from the text of the source: active = normalized growth mostly below about 0.91 (no sharp cut-off); inconclusive = no clear call, values can overlap the other calls; inactive = mostly above about 0.92.
# Assay: chemical genetic growth profiling, strain panel (AID 1159580);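 note: tested at 20 µM; growth read once vehicle control cultures reached saturation at 30 °C; 1 = growth at the plate median or of vehicle wells; lower values mean less growth of the strain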
# Conditions: growth OD
structure (smiles),measurement,setting,value
COc1ccc(-c2c(O)c3c(OC)c4c(cc3oc2=O)OC(C)(C)C=C4)cc1,normalized growth,"S. cerevisiae deletion strains, locus YJL187C, strain SWE1, hits give low values",0.952
same,normalized growth,"S. cerevisiae deletion strains, locus YJR066W, strain TOR1, hits give low values",0.934
same,normalized growth,"S. cerevisiae deletion strains, locus YKL009W, strain mrt4, hits give low values",0.935
same,normalized growth,"S. cerevisiae deletion strains, locus YKL068W, hits give low values",0.969
same,normalized growth,"S. cerevisiae deletion strains, locus YKL085W, strain MDH1 (second series), hits give low values",0.97
same,normalized growth,"S. cerevisiae deletion strains, locus YKL085W, strain MDH1, hits give low values",0.97
same,normalized growth,"S. cerevisiae deletion strains, locus YKL160W, strain elf1, hits give low values",0.936
same,normalized growth,"S. cerevisiae deletion strains, locus YKR001C, strain vps1, hits give low values",0.97
same,normalized growth,"S. cerevisiae deletion strains, locus YKR026C, strain gcn3, hits give low values",0.947
same,normalized growth,"S. cerevisiae deletion strains, locus YKR091W, strain srl3, hits give low values",0.954
same,normalized growth,"S. cerevisiae deletion strains, locus YLL001W, strain dnm1, hits give low values",0.968
same,normalized growth,"S. cerevisiae deletion strains, locus YLL026W, hits give low values",0.959
same,normalized growth,"S. cerevisiae deletion strains, locus YLL041C, strain sdh2, hits give low values",0.942
same,normalized growth,"S. cerevisiae deletion strains, locus YLR027C, strain aat2, hits give low values",0.965
same,normalized growth,"S. cerevisiae deletion strains, locus YLR039C, strain RIC1, hits give low values",1.01
same,normalized growth,"S. cerevisiae deletion strains, locus YLR058C, strain SHM2, hits give low values",0.949
same,normalized growth,"S. cerevisiae deletion strains, locus YLR102C, strain apc9, hits give low values",0.958
same,normalized growth,"S. cerevisiae deletion strains, locus YLR113W, strain HOG1, hits give low values",0.907
same,normalized growth,"S. cerevisiae deletion strains, locus YLR221C, strain rsa3, hits give low values",0.962
same,normalized growth,"S. cerevisiae deletion strains, locus YLR258W, strain gsy2, hits give low values",0.962
same,normalized growth,"S. cerevisiae deletion strains, locus YLR262C, strain YPT6 (second series), hits give low values",0.885
same,normalized growth,"S. cerevisiae deletion strains, locus YLR262C, strain YPT6, hits give low values",0.987
same,normalized growth,"S. cerevisiae deletion strains, locus YLR268W, strain sec22, hits give low values",0.91
same,normalized growth,"S. cerevisiae deletion strains, locus YLR320W, strain mms22, hits give low values",0.921
same,normalized growth,"S. cerevisiae deletion strains, locus YLR330W, strain CHS5, hits give low values",0.96
same,normalized growth,"S. cerevisiae deletion strains, locus YLR342W, strain FKS1, hits give low values",0.939
same,normalized growth,"S. cerevisiae deletion strains, locus YLR357W, strain rsc2, hits give low values",1
same,normalized growth,"S. cerevisiae deletion strains, locus YLR370C, strain arc18, hits give low values",0.95
same,normalized growth,"S. cerevisiae deletion strains, locus YLR371W, strain rom2, hits give low values",0.98
same,normalized growth,"S. cerevisiae deletion strains, locus YLR384C, strain iki3, hits give low values",0.954
same,normalized growth,"S. cerevisiae deletion strains, locus YLR418C, strain cdc73, hits give low values",0.833 (active)
same,normalized growth,"S. cerevisiae deletion strains, locus YML016C, strain PPZ1, hits give low values",0.958
same,normalized growth,"S. cerevisiae deletion strains, locus YML032C, strain rad52, hits give low values",0.901 (active)
same,normalized growth,"S. cerevisiae deletion strains, locus YML120C, strain ndi1, hits give low values",0.964
same,normalized growth,"S. cerevisiae deletion strains, locus YML124C, strain tub3, hits give low values",0.96
same,normalized growth,"S. cerevisiae deletion strains, locus YMR058W, strain fet3, hits give low values",0.961
same,normalized growth,"S. cerevisiae deletion strains, locus YMR078C, strain ctf18, hits give low values",0.942
same,normalized growth,"S. cerevisiae deletion strains, locus YMR125W, strain sto1, hits give low values",0.971
same,normalized growth,"S. cerevisiae deletion strains, locus YMR129W, hits give low values",0.95
same,normalized growth,"S. cerevisiae deletion strains, locus YMR205C, strain PFK2, hits give low values",0.909
same,normalized growth,"S. cerevisiae deletion strains, locus YMR223W, strain ubp8, hits give low values",0.928
same,normalized growth,"S. cerevisiae deletion strains, locus YMR231W, strain pep5, hits give low values",0.95
same,normalized growth,"S. cerevisiae deletion strains, locus YMR307W, strain GAS1, hits give low values",1.1
same,normalized growth,"S. cerevisiae deletion strains, locus YNL067W, strain RPL9B, hits give low values",0.967
same,normalized growth,"S. cerevisiae deletion strains, locus YNL071W, strain lat1, hits give low values",0.922
same,normalized growth,"S. cerevisiae deletion strains, locus YNL128W, strain TEP1, hits give low values",0.997
same,normalized growth,"S. cerevisiae deletion strains, locus YNL183C, strain NPR1, hits give low values",0.911
same,normalized growth,"S. cerevisiae deletion strains, locus YNL209W, strain ssb2, hits give low values",0.959
same,normalized growth,"S. cerevisiae deletion strains, locus YNL233W, strain BNI4, hits give low values",0.965
same,normalized growth,"S. cerevisiae deletion strains, locus YNL248C, strain rpa49, hits give low values",0.967
same,normalized growth,"S. cerevisiae deletion strains, locus YNL250W, strain rad50, hits give low values",0.913
same,normalized growth,"S. cerevisiae deletion strains, locus YNL271C, strain bni1, hits give low values",1
same,normalized growth,"S. cerevisiae deletion strains, locus YNL298W, strain CLA4, hits give low values",0.962
same,normalized growth,"S. cerevisiae deletion strains, locus YNL307C, strain MCK1, hits give low values",0.84 (active)
same,normalized growth,"S. cerevisiae deletion strains, locus YNL322C, strain KRE1 (second series), hits give low values",0.961
same,normalized growth,"S. cerevisiae deletion strains, locus YNL322C, strain KRE1, hits give low values",0.949
same,normalized growth,"S. cerevisiae deletion strains, locus YNR049C, strain mso1, hits give low values",0.965
same,normalized growth,"S. cerevisiae deletion strains, locus YNR052C, strain pop2, hits give low values",0.946
same,normalized growth,"S. cerevisiae deletion strains, locus YOL012C, strain htz1",0.954
same,normalized growth,"S. cerevisiae deletion strains, locus YOL147C, strain pex11, hits give low values",0.928 (active)
same,normalized growth,"S. cerevisiae deletion strains, locus YOR001W, strain rrp6, hits give low values",0.969
same,normalized growth,"S. cerevisiae deletion strains, locus YOR061W, strain CKA2, hits give low values",0.952
same,normalized growth,"S. cerevisiae deletion strains, locus YOR069W, strain VPS5, hits give low values",0.952
same,normalized growth,"S. cerevisiae deletion strains, locus YOR070C, strain gyp1, hits give low values",0.94
same,normalized growth,"S. cerevisiae deletion strains, locus YOR080W, strain dia2, hits give low values",0.971
same,normalized growth,"S. cerevisiae deletion strains, locus YOR083W, strain WHI5, hits give low values",0.953
same,normalized growth,"S. cerevisiae deletion strains, locus YOR106W, strain vam3, hits give low values",0.971
same,normalized growth,"S. cerevisiae deletion strains, locus YOR136W, strain idh2, hits give low values",0.959
same,normalized growth,"S. cerevisiae deletion strains, locus YOR144C, strain elg1, hits give low values",0.942
same,normalized growth,"S. cerevisiae deletion strains, locus YOR184W, strain ser1, hits give low values",0.971
same,normalized growth,"S. cerevisiae deletion strains, locus YOR231W, strain MKK1, hits give low values",0.969
same,normalized growth,"S. cerevisiae deletion strains, locus YOR265W, strain rbl2, hits give low values",0.937
same,normalized growth,"S. cerevisiae deletion strains, locus YOR270C, strain vph1, hits give low values",0.923
same,normalized growth,"S. cerevisiae deletion strains, locus YOR290C, strain snf2, hits give low values",0.938
same,normalized growth,"S. cerevisiae deletion strains, locus YOR316C, strain cot1, hits give low values",0.916 (active)
same,normalized growth,"S. cerevisiae deletion strains, locus YPL051W, strain arl3, hits give low values",0.951
same,normalized growth,"S. cerevisiae deletion strains, locus YPL078C, strain atp4, hits give low values",0.967
same,normalized growth,"S. cerevisiae deletion strains, locus YPL106C, strain sse1, hits give low values",1.01
same,normalized growth,"S. cerevisiae deletion strains, locus YPL240C, strain hsp82, hits give low values",0.95
same,normalized growth,"S. cerevisiae deletion strains, locus YPL241C, strain CIN2, hits give low values",0.938
same,normalized growth,"S. cerevisiae deletion strains, locus YPL256C, strain CLN2, hits give low values",0.933
same,normalized growth,"S. cerevisiae deletion strains, locus YPR119W, strain clb2, hits give low values",0.928 (active)
same,normalized growth,"S. cerevisiae deletion strains, locus YPR141C, strain kar3, hits give low values",0.958
same,normalized growth,"S. cerevisiae deletion strains, locus YPR163C, strain tif3, hits give low values",0.908 (active)
same,normalized growth,"S. cerevisiae deletion strains, locus YPR167C, strain met16, hits give low values",0.94
same,normalized growth,"S. cerevisiae deletion strains, strain wtn01, hits give low values",0.958
same,normalized growth,"S. cerevisiae strains, strain wild type, hits give low values",0.993
